Source: PubChem
An excerpt weighted towards active compounds, which were near 7.9% of everything screened.
SW480 rereplic = inducers of DNA re-replication in SW480 colon cancer cells; 340,000 compounds, 1.8% hits; SW480 DNA re-replication, Hoechst DNA content imaging, 48 h; AID 624297; Potency, µM (highest dose often 46.1 µM), usual class: activators; also: nearly all actives have a fitted effect of over 55% in size
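Quantitative HTS format with DMSO vehicle controls; 48 hr drug incubation at 37 C, then 40 min Hoechst staining and scanning imager measurement at 405 nm excitation.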
KB-V1 MDR tox = kills drug-selected multidrug resistant KB-V1 cells. KB-V1 MDR cells viability, CellTiter-Glo, 72 h. Potency, µM (doses to about 46.1 µM), usual class: cytotoxic. 400,000 compounds, 3.4% hits; also: nearly all actives have a fitted effect of over 60% in size
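Cytotoxicity toward P-gp-expressing KB-V1 cells was determined as loss of CellTiter-Glo luminescence after 72 h at 37 degrees C. Compounds were tested in quantitative HTS format across a concentration range, with curves fitted to normalized data.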
HT1080 IDH1KD tx = HT-1080 IDH1 knockdown cell toxicity (counter line); HT-1080 IDH1 knockdown viability, ATP luminescence, 48 h; Potency, µM (titrated, usually from 46.1 µM), most hits filed as cytotoxic; 360,000 compounds, 2% hits; AID 686971
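% activity derives from luminescence (CellTiter-Glo), normalised to DMSO and no-cell wells. HT-1080-IDH1KD cells, 750/well, had 48 h compound exposure at 37 °C.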
KB-3-1 tox = KB-3-1 parental cell cytotoxicity; KB-3-1 viability, CellTiter-Glo ATP luminescence, 72 h; Potency, µM (top dose mostly 46.1 µM), most hits filed as cytotoxic; 400,000 compounds, 1.4% hits; also: nearly all actives have a fitted effect of over 60% in size
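Cytotoxicity in the drug-sensitive parental line KB-3-1 was scored as loss of CellTiter-Glo luminescence following 72 h incubation with compound. Values come from curve fitting of normalized concentration-response data.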
MCF10A rerep = inducers of DNA re-replication in MCF 10A breast cells. MCF 10A DNA re-replication, Hoechst nuclear intensity, 48 h. AID 624296. Potency, µM (highest dose often 46.1 µM), actives largely listed as activators. 350,000 compounds, 2.9% hits; also: nearly all actives have a fitted effect of over 50% in size
HT1080NT lethal = kills 2HG-producing HT-1080-NT fibrosarcoma cells; AID 686970; 360,000 compounds, 1.6% hits; Potency, µM (highest dose often 46.1 µM), most hits filed as cytotoxic; HT-1080-NT fibrosarcoma viability, CellTiter-Glo ATP luminescence, 48 h;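 also: NT is the 2HG producing partner of a matched IDH1 knockdown line; nearly all actives have a fitted effect of over 55% in size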
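Fibrosarcoma NT cells, 750 per well in 5% FBS RPMI, were exposed to compound for 48 hours. Viability: CellTiter-Glo luminescence.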
Numbers stand for hits; 0 = inactive; ? = inconclusive; - = not tested or not shown; ! = not confirmed by another sample; [ ] = remark or other dose. Calls follow the shape of the dose curve; as a rule, active = well fitted curve in the direction sought with a large enough effect; inconclusive = small, poorly fitted or top-dose-only effect, or another doubt; inactive = no such curve, though single readings can be large; an effect the other way counts as inactive or inconclusive.

SMILES	SW480 rereplic	KB-V1 MDR tox	HT1080 IDH1KD tx	KB-3-1 tox	MCF10A rerep	HT1080NT lethal
O=C(c1ccc(F)cc1)N1CCN(S(=O)(=O)c2ccc3c(c2)OCCO3)CC1	-	?	0	0	-	0
O=c1[nH]ncc(N/N=C/c2ccccc2)c1Cl	0	?	0	0	?	0
Cc1ccc(Cl)cc1NC(=S)NCCCSC1CCCCC1	0	?	18µM	?	?	0
c1ccc(N2CC3CCc4ccccc4C3=N2)cc1 (configuration not stated)	7.3µM	0	0	0	21µM	0
CC1(Cc2ccc(Cl)c(Cl)c2)C(=O)Nc2ccc(S(=O)(=O)NC3CCCCC3)cc21 (configuration not stated)	-	18.4µM	?	?	-	?
Cc1cccc(C(=O)NC(C(=O)Nc2ccccc2N2CCOCC2)C(C)C)c1 (configuration not stated)	0	0	0	0	0	0
COc1ccccc1-c1cc(C(F)(F)F)nc(S(=O)(=O)CCCC(=O)Nc2cc(OC)c(OC)c(OC)c2)n1	-	?	-	0	-	-
CCOC(=O)[C@]12CCC=C1N(Cc1cccc3ccccc13)C(=O)[C@H](CC(=O)NCCC(C)C)C2	-	16µM	?	?	-	?
CCOc1cc(NC(=O)CCl)c(OCC)cc1NC(=O)CCl	3.26µM	?	?	20.6µM	6.51µM	?
CC(=O)c1ccc(N2CCN(c3ccc(C(F)(F)F)cn3)CC2)cc1	0	7.3µM	0	?	0	0
COc1cc2cncnc2cc1OCCCCC(N)=O	-	-	0	-	-	0
Cc1nnn(-c2nonc2N)c1C(=O)N/N=C/c1cccc2ccccc12	?	0	0	0	0	0
Oc1ccccc1Oc1c(F)c(F)nc(N2CCCC2)c1F	0	0	0	0	?	0
COc1ccc(C(C)=O)cc1CSc1nnc(C)n1-c1ccccc1	0	21µM	0	0	0	0
COc1ccc(Cn2c(C)nc3c(c2=O)c2nc4ccccc4nc2n3Cc2ccco2)cc1	21µM	?	?	?	18µM	?
COc1ccc(-c2noc(CNS(=O)(=O)c3ccc(NC(C)=O)cc3)n2)cc1	0	0	0	0	0	0
Oc1ccc(/C=C/c2ccnc3ccccc23)cc1	0	0	?	?	20.6µM	?
CN1CCN(c2ccc(NC(=O)COc3ccc4ccccc4c3)cc2)CC1	?	?	0	0	16µM	0
CCOC(=O)CNC(=O)Cn1nc(N2CCN(c3ccccc3)CC2)ccc1=O	-	0	-	0	-	-
COc1ccc(/C=C/c2nc(-c3ccccc3O)n(-c3ccccc3)n2)cc1	?	16µM	0	0	0	0
Cc1ccc(S(=O)(=O)N2CCCCC2)cc1NC(=O)CSc1nnc(C2CC2)n1C	0	0	0	0	0	0
Oc1ccc(Nc2nc(-c3ccc(O)cc3)cs2)cc1	?	0	?	?	13µM	?
O=C(NCCc1ccc(F)cc1)c1cccc(NC(=O)c2ccccc2)c1	0	0	0	0	0	0
CCCC(=O)N1CCN(Cc2nc3cc([N+](=O)[O-])ccc3n2C)CC1	7.31µM	0	0	0	0	0
O=C(NCc1ccc(OC(F)(F)F)cc1)c1cccc2c1C(=O)c1ccc(N3CCCC3)cc1S2(=O)=O	0	0	0	0	0	?
SMILES	SW480 rereplic	KB-V1 MDR tox	HT1080 IDH1KD tx	KB-3-1 tox	MCF10A rerep	HT1080NT lethal
Cc1ccc(Cn2c(CN3CCN(c4cccc(Cl)c4)CC3)nc3c2c(=O)n(C)c(=O)n3C)cc1	-	0	-	0	-	-
Fc1ccccc1N=C1NN=C(c2ccccc2)CS1	?	?	?	?	?	13µM
Cc1cc(NCCN2CCOCC2)n2nc(C)c(-c3ccccc3)c2n1	0	0	0[9.24 µM]	0	0	0
CCc1ccc(NC(=O)C(=O)NCCN2CCN(Cc3ccc([N+](=O)[O-])cc3)CC2)cc1	0	0	0	0	?	0
COc1ccc(NS(=O)(=O)c2ccc(NC(C)=O)cc2)c(OC)c1	?	0	0	0	?	0
Cc1ccc(NC(=O)CCCSc2nc3ccccc3[nH]2)cc1	0	?	0	0	0	0
O=C(OCn1nnc2ccccc2c1=O)c1ccc(F)c(S(=O)(=O)N2CCOCC2)c1	-	0	0	0	-	0
CC(C)(C)C(=O)Nc1ccc(Sc2ccc([N+](=O)[O-])cc2)cc1	0	21µM	0	0	?	0
O=C(/C=C/c1c(Cl)cccc1Cl)NCCCn1ccnc1	?	0	0	0	23µM	0
Cc1ccc(NC(=O)Cn2c(/C=C/c3ccccc3)nc3ccccc32)cc1C	?	?	?	0	16µM	?
O=C1C=CC(=C(c2ccc(O)cc2)c2ccc(O)cc2)C=C1	?	?	12µM	5.8µM	6.5µM	9.2µM
Cc1ccc(C(=O)N(CN2CCCC2=O)c2ccc(F)cc2)cc1C	0	18.4µM	0	0	0	0
O=C(/C=C/c1ccc([N+](=O)[O-])cc1)c1cccs1	?	0	0	0	0	0
COc1ccc(C2=NN(C(=O)COC(=O)c3ccc(S(C)(=O)=O)c([N+](=O)[O-])c3)C(c3ccco3)C2)cc1 (configuration not stated)	11.6µM	?	14.6µM	?	?	?
COc1ccc(CNS(=O)(=O)c2csc(C(N)=O)c2)cc1OC	0	?	0	0	0	0
CC(=O)Nc1cc(-c2nn(C)c(=O)c3ccccc23)ccc1N1CCOCC1	0	0	0	0	0	0
COCCN1C=C(C(=O)OC)C(c2ccccc2C(F)(F)F)C(C(=O)OC)=C1	18µM	0	0	0	16µM	0
COCCCNC(=O)c1ccc2c(c1)N(Cc1ccccc1F)C(=O)c1ccccc1S2=O (configuration not stated)	-	?	-	0	-	-
CCOc1ccc(NC(=O)c2cnn(-c3ccc(C)c(Cl)c3)c2C2CCNCC2)cc1	-	?	-	0	-	-
Cc1cccc(-c2nnn3c2nc(NCCc2ccc(S(N)(=O)=O)cc2)c2ccccc23)c1	2.3µM	0	0	0	5.2µM	0
CN(C)c1ccc(C(=O)/C=C/c2ccc(Br)cc2)cc1	?	0	0	0	0	0
COC(=O)c1sc2ccccc2c1NC(=O)c1ccc(S(=O)(=O)N2CCCCC2)cc1	0	0	0	0	0	0
O=C(O)C1Nc2ccccc2C2C=CCC12 (configuration not stated)	-	?	-	0	-	-
CC(C)CN(CC(C)C)c1ccc(/C=N/n2cnnc2)cc1[N+](=O)[O-]	0	21µM	0	?	?	0
